# “And” between values parts separate entries of the source, which are not always exact repeats. Identical values can stand only once.
# Experiment: probe aNOTCH2 binding on compound microarray – biochemical, small-molecule microarray, 635/667 nm fluorescence, primary screen (AID 1121);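 note: score merges feature fluorescence read at 667 nm with its signal to noise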
# Conditions: higher = more signal
row,Compound,composite z-score
1,CC(C)=NOC[C@@H](O)COCc1ccco1,-0.132
2,COC(=O)C1=C(C)N(Cc2ccccc2)C2=C(C(C)=O)C[C@@](O)(C(=O)OC)C(=O)N2[C@@H]1c1ccccc1,-0.0921 and -0.118
3,COC(=O)[C@@]1(Cc2ccc(OC)cc2)[C@H]2c3cc(C(=O)N(C)C)n(Cc4ccc(O)c(OC)c4)c3C[C@H]2CN1C(=O)c1ccccc1,0.357 and 0.124
4,C=CC[C@H](O)c1ccc(OCCO)cc1,-0.169 and -0.296
5,CC(C)=NO[C@@H](C)c1cc(-c2c(C)cc(C)cc2C)no1,-0.181
6,C[N+](C)(C)CCCCNC(=O)[C@H]1C[C@H]2C(=O)N[C@@H](CCCC[N+](C)(C)C)C(=O)N2[C@H]1c1ccc(O)cc1,-0.14 and -0.108
7,C[C@@]1([C@@H](NC(=O)Cc2ccccc2)c2ccc(-c3ccccc3)cc2)C[C@H]1C1CCCCC1,0.24 and 0.797 and -0.324
8,CCN1C(=O)[C@H]2[C@H]3[C@H](O)[C@H](O)CC(=NOC)[C@@H]3CC[C@H]2C1=O,-0.0681
9,O=C1NC(=O)C2C1C=CC(C(O)c1ccc([N+](=O)[O-])cc1)N2Nc1ccc(Cl)cc1Cl (stereo not given),0.0454 and 0.153
10,C=C[C@H](C)[C@@H](O)c1ccc(OCCO)cc1,-0.238 and -0.14
11,CC(C)CON=C1C[C@@H](O)[C@@H](O)[C@@H]2[C@@H]3C(=O)N(c4cccc(Oc5ccccc5)c4)C(=O)[C@@H]3CC[C@H]12,-0.118
12,CO[C@H]1COC(=O)CC=C[C@@H](C)COC(=O)[C@H](CCSC)NC(=O)CC=C[C@@H]1C,-0.0942 and -0.0241
13,C=C[C@@H](OC)[C@H](O)c1ccc(OCCO)cc1,-0.227 and -0.142
14,CCOC(=O)c1ccc(NC(=O)O[C@H]2[C@H](OC(=O)Nc3ccccc3)[C@@H](OC(=O)Nc3ccccc3)[C@@H](OC)O[C@@H]2CO)cc1,0.0149 and -0.0131
15,C=CCN(C(=O)C(c1cccs1)N(CCOCCO)C(=O)/C=C\C(=O)O)c1ccc(OC)cc1 (stereo not given),-0.14 and -0.126
16,C#CCN1C(/C=C/c2ccccc2)C(=O)OC[C@H]1c1ccccc1 (stereo not given in full),-0.181 and -0.101
17,CO[C@@H]1COC(=O)CC=C[C@H](C)COC(=O)[C@H](C)NC(=O)CC=C[C@H]1C,-0.164
18,Cc1cc2c(nc1C)CCCN2CC(O)CN1CCCc2nc(-c3ccc(Br)cc3)ccc21 (stereo not given),0.174 and 0.519
19,C=CCN(CCCCC)C(=O)C(c1cccs1)N(CCOCCO)C(=O)/C=C\C(=O)O (stereo not given),-0.177 and -0.143
20,COc1ccc(-c2ccc3c(n2)CCCN3CC(O)CN2CCCc3nc(-c4ccc(Br)cc4)ccc32)cc1 (stereo not given),-0.0125 and -0.0349

row,Compound,composite z-score
1,C=C[C@H](OC)[C@@H](O)c1ccc(OCCO)cc1,-0.248 and -0.242
2,C=CCN(C(=O)C1N(CCCCCCO)C(=O)C2C(C(=O)O)C3C=CC21O3)c1ccc(OC)cc1 (stereo not given),-0.0345 and -0.0148
3,O=C1C[C@]2(c3ccc([N+](=O)[O-])cc3)C(=O)N(Cc3ccccc3)c3cc(CO)ccc3[C@H]2N1C1CCCCC1,-0.179 and 0.0118
4,C=CCN(C(=O)C1N(c2c(Cl)cccc2CO)C(=O)C2C(C(=O)O)C3C=CC21O3)c1ccc(OC)cc1 (stereo not given),-0.46 and -0.162
5,C=CCN(C(=O)C1N(CCOCCO)C(=O)C2C(C(=O)O)C3C=CC21O3)C(C)(C)C (stereo not given),-0.116 and -0.153
6,COC(=O)C1=C2N(Cc3ccccc3)C(C)=C(C(=O)OC)[C@@H](c3ccccc3)N2C(=O)[C@](O)(C(=O)OC)C1,-0.171 and -0.0476
7,O=c1n(-c2ccccc2)c(=O)n2n1CC[C@@H]1C(=NOC[C@@H](O)COCc3ccco3)[C@H]3O[C@H]3[C@@H](O)[C@@H]12,-0.122 and -0.174
8,CC(CO)N1C(=O)[C@@H]2C3C(=O)OCCC=C[C@H]3OC23C=CCN(c2ccc(Cl)cc2)C(=O)[C@@H]13 (stereo not given in full),-0.0995 and 0.0031
9,CC(C)[Si]1(C(C)C)OCc2cc(CCCc3cc4c(c(CCc5ccccc5)n3)[Si](C(C)C)(C(C)C)OC4)nc(CCc3ccccc3)c21,-0.125 and -0.108
10,C=CCN(Cc1ccccc1)C(=O)C1N(CCOCCO)C(=O)C2C(C(=O)O)C3C=CC21O3 (stereo not given),-0.0984 and -0.183
11,C[N+](C)(C)CCCCCCNC(=O)[C@H]1C[C@H]2C(=O)N[C@@H](CCCC[N+](C)(C)C)C(=O)N2[C@H]1c1cccc(OCCO)c1,-0.148 and 0.046
12,CCCCCN1CC=CC23O[C@@H]4C=CCCOC(=O)C4[C@H]2C(=O)N(C(C)CO)[C@@H]3C1=O (stereo not given in full),-0.475 and -0.181
13,O=C1[C@H]2[C@H]3[C@H](O)[C@H](O)CC(=NOCc4ccccc4)[C@H]3CC[C@H]2C(=O)N1Cc1ccccc1,-0.0729
14,CO[C@H]1COC(=O)CC=C[C@H](C)[C@H](OC)COC(=O)[C@@H](C)COC(=O)CC=C[C@@H]1C,-0.153 and -0.14
15,CN1C(=O)C2CC=C([C@H]3Oc4ccccc4S(=O)(=O)N4CCC[C@@H]34)CC2C1=O (stereo not given in full),-0.14 and -0.084
16,C[C@@H](ON=C1[C@H]2CCn3c(=O)n(-c4ccccc4)c(=O)n3[C@H]2[C@H](O)[C@@H]2O[C@H]12)c1cn([C@H](CO)Cc2ccccc2)nn1,-0.17
17,CCOC(=O)C[C@H]1[C@H](OC(=O)c2ccccc2-c2ccccc2)[C@@H](NC(=O)Cc2ccc(OC)cc2)c2cc(OCCCO)ccc2N1C(=O)c1ccc2ccccc2n1,-0.14 and 0.0777
18,CCOC(=O)[C@H](CC(C)C)NC(=O)CCC1CC(OC(=O)NCc2cccc3ccccc23)CC2(CCCC(COC(=O)NCc3ccccc3)O2)O1 (stereo not given in full),-0.152
19,Cc1ccc(S(=O)(=O)N[C@@H]2COC(=O)CC=C[C@@H](C)[C@@H]3C=C[C@H](O)[C@@H](COC(=O)CC=C[C@H]2C)O3)cc1,-0.14 and -0.124
20,CO[C@@H]1COC(=O)[C@H](Cc2ccccc2)NC(=O)CC=C[C@@H](C)[C@H](OC)COC(=O)[C@@H](C)NC(=O)CC=C[C@H]1C,-0.173 and -0.214
